Laboratory results as given in ChEMBL document CHEMBL3988442, “University of Dundee, Small-Polar-MMV Screening Library” (2021).
The campaign covered roughly 48,000 compounds. About 13,000 (27%) showed an effect of 50% or more. This is one part of the list.

system: Wolbachia pipientis; test: Anti-Wolbachia Cell-Based Screen; assay type: functional; design: scale not given: in the data most compounds retested in dose-response had high values; details: 5 µM

SMILES	Percent Effect
COCCC1CCCCN1Cc1nc(C2CC2)no1 (configuration not stated)	-11.16%
COc1cccc2c1CCCCN2C(=O)c1oc(C)nc1C	-10.05%
CN(C)C(=O)c1c[nH]nc1C1CCN(S(=O)(=O)c2ccccc2)CC1	115.3%
CCC(C)C(=O)NCc1cc(Br)c(OC)c(OC)c1 (configuration not stated)	-3.921%
CCc1nc(CCNS(=O)(=O)c2cccc(C(=O)N(C)CC)c2)cs1	4.281%
CNC(=O)Cc1ccccc1NC(=O)C1CCCC1	5.338%
COc1cccc(OCC2CCCN(C(=O)c3cnn(C)c3)C2)c1 (configuration not stated)	-49.1%
CC(C)CN(Cc1ccccn1)Cc1ccccc1OCC(=O)O	7.517%
CCCOC1CCCN(C(=O)c2ccnnc2)C1 (configuration not stated)	0.837%
N#CCCN(Cc1ccccn1)C(=O)Nc1cccc(F)c1	3.903%
CN(C(=O)CN(Cc1cccc(O)c1)C1CCC(O)CC1)C1CC1 (configuration not stated)	2.382%
CN(Cc1cnn(C)c1)C(=O)CN1CCCC1Cn1cncn1 (configuration not stated)	-17.06%
Cc1noc(C)c1CN1CCC(N(C)Cc2nnc(C3CC3)n2C)C1 (configuration not stated)	103.9%
Cc1noc(C)c1CN1C[C@@H]2CC[C@H](C1)N(Cc1cc(F)cc(F)c1)C2	3.369%
CCCS(=O)(=O)NC(=O)c1ccc(CC)o1	-1.389%
Cc1csc(CN(C)C(=O)c2cccc(CCC(C)(C)O)c2)n1	-10.56%
COCCc1noc(CNC(=O)C2CC(=O)N(C(C)(C)C)C2)n1 (configuration not stated)	-10.49%
O=c1cccnn1CC1CN(c2ncc(F)cn2)Cc2nccn2C1 (configuration not stated)	114.7%
COc1cccc(C(=O)N(C)C(C)c2c(C)n[nH]c2C)c1OC (configuration not stated)	-15.68%
O=C(c1cccs1)N1CCc2nnc(COc3cncnc3)n2CC1	6.421%
O=C(O)C1(n2ccc(-c3ccco3)n2)CCN(Cc2ccccn2)CC1	96.1%
Cc1cc(C)n(CC2CCCN2Cc2c(C)noc2C)n1 (configuration not stated)	3.056%
OCCN1CCN(Cc2coc(-c3ccccc3)n2)CC1	106.5%

SMILES	Percent Effect
CC(CNC(=O)c1cnccn1)Oc1cccc(Br)c1 (configuration not stated)	-3.895%
CS(=O)(=O)N[C@@H]1CN(Cc2ccc3ccccc3c2)C[C@H]1O	117%
CC(C)COc1ccccc1C(N)CC(C)C (configuration not stated)	3.721%
CCc1cnc(CN(C(C)=O)C2CCN(CCc3ccncc3)C2)o1 (configuration not stated)	111.3%
CCc1nn(C)c(Cl)c1CN1CCN(c2nc(C(N)=O)cs2)CC1	12.42%
CC(Nc1ccc(CN2CCCC2=O)cc1)C(=O)N(C)CCC#N (configuration not stated)	4.456%
COCCN(Cc1ccc(F)cc1C#N)CC(F)(F)F	-22.68%
O=C(O)C(F)(F)F.O=C(O)C(F)(F)F.O=C1COC2(CCN(Cc3cccs3)CC2)CN1c1cccnc1	97.28%
NC(=O)c1cnc(NC2CC2)nc1CCNC(=O)Cc1ccccc1	131.4%
COc1ccc(C[C@H]2CN(Cc3ccoc3)CC[C@@H]2OC)cc1.O=C(O)C(F)(F)F	76.48%
CCN(Cc1nc2c(cnn2C)c(=O)[nH]1)c1ccc(OC)c(OC)c1	11.95%
CC1CCN(C)c2ccccc2N1C(=O)c1ccc(=O)n(C)n1 (configuration not stated)	-12.65%
COCCC1(C(=O)O)CCCN(CC(=O)NCCc2ccccc2)C1 (configuration not stated)	-1.604%
Cc1n[nH]cc1CNC1(c2ccc(F)cc2)CCCC1	2.933%
CC(=O)Nc1ccc(Cl)c(C(=O)N(C)Cc2nc(C)c[nH]2)c1	-7.642%
Cn1cccc1-c1cc(C(=O)NCCCc2csc(N)n2)[nH]n1	-5.944%
Cc1ncsc1C(=O)N1CCCC(n2cncn2)C1 (configuration not stated)	88.89%
O=C(c1ccccc1O)N1CCn2c(nnc2C(F)(F)F)C1	-8.527%
CCN1CCCC(c2c(-c3ccccc3)ncn2CCc2c[nH]cn2)C1 (configuration not stated)	-19.27%
CCCN1CCC(c2nc3ccc(-c4ccncc4)cn3n2)CC1.O=C(O)C(F)(F)F.O=C(O)C(F)(F)F	100.7%
Nc1nc(CNc2nccc(CCC(F)(F)F)n2)cs1	0.6104%
CSCc1cccc(S(=O)(=O)NCCCN2CCOCC2)c1	-6.624%
CN(CCC#N)C(=O)CSc1cc(F)ccc1F	10.19%

SMILES	Percent Effect
COc1ccc(-c2n[nH]cc2CN(C)Cc2nnc(C)o2)c(F)c1	5.542%
CNC(=O)C1(C)CCCN1Cc1cnn(C)c1C (configuration not stated)	106.7%
CCSCCC(C)NC(=O)Nc1cccn(C)c1=O (configuration not stated)	-9.489%
O=C(O)C(F)(F)F.O=C(O)C(F)(F)F.O=C(O)C(F)(F)F.c1ccc(CN2CCc3ncnc(N4CCCC4)c3CC2)nc1	8.605%
CN(C(=O)CCOc1ccccc1)C1CCN(CC2CCOC2)CC1 (configuration not stated)	-10.27%
Cl.Cl.O[C@@H]1C[C@@](CNCC2CC2)(COc2cccnc2)C[C@@H]1O	-8.613%
CN(C)CC1CCN(Cc2nccn2CC(F)(F)F)CC1	2.033%
O=C(Nc1cccnc1-n1cncn1)C1CCC1	-13.11%
Cc1nn(C)c(N(C)C)c1CNCc1ccc(Cn2cccn2)cc1	10.8%
CNC(=O)c1cc2c(nc1N(C)C)CCN(c1ncc(C)cn1)CC2.O=C(O)C(F)(F)F	101.6%
CCn1nnnc1-c1cccc(NC(=O)COC2CCCC2)c1	5.943%
O=C(NCCOc1ncc(Cl)cc1Cl)c1ccncc1	-15.07%
Cc1nnc(NC(=O)NCc2ccc(N3CCOCC3)nc2)s1	89.19%
Cc1noc(C2CCCN(C(=O)c3cc(Cl)cn3C)C2)n1 (configuration not stated)	-4.017%
CCOCCCn1c(NC(=O)c2ccnc(C)n2)nc2ccccc21	73.67%
CC(C)[C@@H]1CN(c2ccc(F)cn2)C[C@H]1NS(C)(=O)=O	-10.09%
Cl.OC[C@H]1CC[C@]2(CC1)CN(Cc1ccccn1)Cc1ccccc1O2	-8.81%
CN1CCN(Cc2noc(-c3cc(-c4ccc(F)cc4)n[nH]3)n2)CC1	-13.75%
COCC(C)N1CCc2onc(-c3ccc(C(F)(F)F)cc3)c2C1 (configuration not stated)	-24.24%
CC(O)CNc1nc(-c2cccnc2)nc2c1CCC2 (configuration not stated)	-9.754%
O=C(O)c1ccnc(-c2ccnc(COc3cccc(F)c3)n2)c1	-102.4%
CCOc1ccccc1NC(=O)NCC(C)(O)CCSC (configuration not stated)	-5.529%
CCN1C(=O)CC[C@]12CC[C@@H](NC(=O)NCc1cccnc1)CC2.O=C(O)C(F)(F)F	126.1%

SMILES	Percent Effect
O=C(NCc1ccco1)[C@H]1C[C@H]2OCC[C@H]2N(C(=O)c2ccncc2)C1.O=C(O)C(F)(F)F	-2.028%
Cc1ncnc(NCCCN2CCCCC2CO)c1C (configuration not stated)	93.53%
Cc1cccnc1C(=O)N1CCCC(c2[nH]ncc2S(C)(=O)=O)C1 (configuration not stated)	-6.313%
COCc1ccccc1C(=O)NCC(O)c1ccc(Cl)s1 (configuration not stated)	11.9%
O=C(O)c1ccnc(-c2ccnc(NCCc3ccc(F)cc3)n2)c1	-8.109%
CCOc1cccc(COC(=O)c2ccc(F)cn2)n1	-9.322%
O=C(c1cncc(N2CCC3(CCNCC3)CC2)n1)N1CCCC1	1.429%
Cc1cc(C)nc(N2CCN(Cc3nccn3C)CC2)n1.O=CO	104.1%
NC(=O)N1CC[C@H](O)[C@@H]1Cc1ccccc1	106.8%
COc1ccccc1C1(NCc2c(C)nc3c(C)cccn23)CCCC1.Cl	58.58%
CC(=O)NCc1noc2c1CN(CCN1CCCC1)CC2.O=C(O)C(F)(F)F.O=C(O)C(F)(F)F	-16.49%
CCc1nc2n(n1)CCCC2NC(=O)Nc1ccc(F)cc1C#N (configuration not stated)	-29.22%
CN(C)c1cccc(C(=O)N2CCn3c(nnc3-c3ccccc3)C2)c1	0.7654%
O=C(Nc1ccc2occc2c1)N1CCCC(O)(CO)CC1 (configuration not stated)	-15.39%
Cc1cccc(C(=O)N2CCc3c(CN(C)C)nn(C)c3C2)n1	94.16%
CCOc1ccccc1N1CCN(C(=O)NCc2cc[nH]n2)CC1	100.3%
Cc1nc(C(C)N(C)Cc2nc(CCC(C)C)no2)c(C)s1 (configuration not stated)	1.881%
Cc1cc(N(C)C)nc(N2CCN(Cc3nccn3C)CC2)n1	-14.83%
O=C(Cc1ccsc1)N1CCCCC1c1ccn2ccnc2n1 (configuration not stated)	73.59%
Cc1nc(N(C)C2CCCCC2)ncc1C(C)NC(=O)c1cscn1 (configuration not stated)	-3.92%
CNCCNc1nccc(-c2cn(C)nc2C)n1	0.09563%
O=C(CN1CCS(=O)(=O)CC1)NC1CCCOc2ccccc21 (configuration not stated)	0.4653%
CCCc1nnsc1C(=O)NCC1CCN(c2ncccn2)CC1	3.898%

SMILES	Percent Effect
Cc1ccc(CN2CCS(=O)(=O)C(C)(C)C2)cc1C	113.6%
CC(c1ncc(C(C)(C)C)o1)N1CCN(Cc2ccncc2)CC1 (configuration not stated)	-8.967%
O=C(NCc1ccccc1)c1nnc2ccc(N3CCOCC3)cc2n1	4.321%
O=C1OCCN1CCN1CCCN(Cc2ccccc2F)CC1	0.37%
c1csc(CN2C[C@H]3CCC[C@@]3(COCC3CCOCC3)C2)n1	5.846%
CCc1nc(C)c([C@H]2CN(C)C[C@@H]2C(=O)NCCc2cnccn2)[nH]1	-9.925%
CN1CCCC2(C1)CN(C(=O)C1CCCCC1)CCO2 (configuration not stated)	-29.79%
CCOCCCn1c(NC(=O)c2ccc(C)nc2)nc2ccccc21	6.919%
Cc1noc(OCCOc2ccc(C#N)cc2)n1	1.206%
CCC[C@@H]1CN(C(=O)c2ccccc2-c2ccccc2)C[C@H]1N(C)C	-11.45%
COc1ccc(CN2CC[C@H]3CO[C@H](CNC(=O)N(C)C)[C@H]3C2)cc1.O=C(O)C(F)(F)F	-1.403%
COCC(=O)N1CCCC(c2nc(N)ncc2-c2cccc(F)c2)C1 (configuration not stated)	111.1%
CC1CCC(O)(Cn2ncnc2-c2cccc(C#N)c2)CC1 (configuration not stated)	-11.33%
CC(C)(N)C(=O)N1CCCC1c1cncc(Oc2ccccc2)n1 (configuration not stated)	115.4%
O=C(NCC1CC1)C1CN(C(=O)Cc2cccs2)CC12CCOCC2 (configuration not stated)	5.816%
CC(C)CCC(=O)N1CCN(c2ncnc3nc(N)ccc23)CC1	-4.213%
Cc1cc(C)cc(CN2CCN(Cc3ccc4nonc4c3)CC2=O)c1	-1.635%
CCc1nsc(N2CCC3(CC2)OCCO3)n1	-6.104%
COc1cc2[nH]c(=O)c(CN3CCCC(CO)C3)cc2c(OC)c1OC (configuration not stated)	1.788%
CCCN1CC2(CCN(C)CC2)CC1C(=O)NCCn1cccn1 (configuration not stated)	6.399%
